{"source": "PubChem BioAssay AID1527", "about": "(The Scripps Research Institute Molecular Screening Center, 2009)", "note": "Hit rate of the full screen: of about 290,000 compounds, about 2,600 (0.9%) were called active.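 The calls were made as follows: active = inhibition above the mean of all tested compounds plus 3 SD, cutoff set per screening run (cut at about 7.5% in these data); inactive = the rest.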 Shown is part of a subset that was picked to be rich in actives."}
{"test_system": "VIM-2 metallo-beta-lactamase (Pseudomonas aeruginosa)", "experiment": "VIM-2 metallo-beta-lactamase inhibitors, primary screen, biochemical, epi-absorbance readout, Pseudomonas aeruginosa enzyme (AID 1527);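 also: red hydrolysis product quenches plate fluorescence so inhibitors raise well fluorescence; 0% = enzyme with DMSO and 100% = DMSO without enzyme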", "conditions": "purified VIM-2, nitrocefin hydrolysis, epi-absorbance fluorescence; at 5.6 µM; stronger effect = higher value"}
{"smiles": "Cc1ccc(Oc2ccc3c(c2)C(=O)N(c2cccc4cccnc24)C3=O)cc1", "inhibition": "30.9% (active)"}
{"smiles": "COc1ccc(CCNC(=O)CCn2c(=O)c3ccccc3n(CC(=O)NCC3CCCO3)c2=O)cc1OC", "note": "(configuration not stated)", "inhibition": "-1.51% (inactive)"}
{"smiles": "O=S(=O)(Nc1cccc(-n2cnnn2)c1)c1cnc(Cl)c(Cl)c1", "inhibition": "-1.96% (inactive)"}
{"smiles": "O=C1N=C(N2CCCC2)S/C1=C\\c1cccc(Br)c1", "inhibition": "-0.86% (inactive)"}
{"smiles": "COc1ccc(CSc2nnnn2-c2ccc(C(=O)O)cc2)cc1", "inhibition": "-2.38% (inactive)"}
{"smiles": "CCn1c(SCc2cccc(C(=O)O)c2)nnc1-c1ccc(Cl)cc1", "inhibition": "-1.15% (inactive)"}
{"smiles": "Cc1cccn2c(=O)c(C=O)c(Nc3ccc(S(N)(=O)=O)cc3)nc12", "inhibition": "19.5% (active)"}
{"smiles": "Cc1cccn2c(=O)c3cc(C(=O)NCC4CCCO4)c(=N)n(Cc4ccc(F)cc4)c3nc12", "note": "(configuration not stated)", "inhibition": "5.79% (inactive)"}
{"smiles": "COc1ccc(C(=O)/C=C/c2cccnc2)c(OC)c1", "inhibition": "-1.09% (inactive)"}
{"smiles": "O=C(COc1ccc2c3c(c(=O)oc2c1)CCC3)NC1CCCCC1", "inhibition": "-1.01% (inactive)"}
{"smiles": "O=C(Nn1c(SCc2ccc([N+](=O)[O-])cc2)nc2ccccc2c1=O)c1ccc(F)cc1", "inhibition": "1.03% (inactive)"}
{"smiles": "CCc1nc(Nc2ccc(NC(C)=O)cc2)c2oc3ccccc3c2n1", "inhibition": "9.84% (active)"}
{"smiles": "CC1CCCCC1NC(=O)CCS(=O)(=O)c1ccc2c(c1)NC(=O)CO2", "note": "(configuration not stated)", "inhibition": "-1.17% (inactive)"}
{"smiles": "Brc1ccccc1C1N=C(c2ccccc2)NO1", "note": "(configuration not stated)", "inhibition": "-2.78% (inactive)"}
{"smiles": "Cc1cc(C)n2nc(C(=O)NC(C)(C)C)nc2n1", "inhibition": "-3.78% (inactive)"}
{"smiles": "N#Cc1ccc(S(=O)(=O)NCC(=O)OCC(=O)NCCc2ccccc2)cc1", "inhibition": "-2% (inactive)"}
{"smiles": "COc1ccccc1C(=O)NNC(=O)CCN1C(=O)/C(=C\\c2ccccc2)SC1=S", "inhibition": "-3.54% (inactive)"}
{"smiles": "Cc1cc(=O)oc2ccc(OCC(=O)O)cc12", "inhibition": "-3.22% (inactive)"}
{"smiles": "C=CCn1c(-c2ccccc2OCC)n[nH]c1=S", "inhibition": "25.3% (active)"}
{"smiles": "Cc1cc(OCC(=O)NC2CCN(C)CC2)ccc1[N+](=O)[O-]", "inhibition": "9.4% (active)"}
{"smiles": "CC(CC(=O)N1CCN(c2ccccc2)CC1)S(=O)(=O)c1ccc2c(c1)NC(=O)CS2", "note": "(configuration not stated)", "inhibition": "-2.34% (inactive)"}
{"smiles": "COc1ccc(CC(=O)N/N=C(\\C)c2ccccn2)cc1", "inhibition": "-3.47% (inactive)"}
{"smiles": "CN(C)Cc1c(O)ccc2c(=O)c(-c3ccccc3Cl)coc12", "inhibition": "-1.33% (inactive)"}
{"smiles": "CN(Cc1ccco1)S(=O)(=O)c1nnc(NC(=O)c2ccccc2)s1", "inhibition": "-2.48% (inactive)"}
{"smiles": "COc1cccc(CNC(=O)Cn2c(=O)oc3cc(S(=O)(=O)N4CCCCC4)ccc32)c1", "inhibition": "-0.65% (inactive)"}
{"smiles": "O=C(O)c1ccc2c3c(cccc13)C(=O)N(OS(=O)(=O)c1ccccc1)C2=O", "inhibition": "0.17% (inactive)"}
{"smiles": "CCOC(=O)C1(Cc2ccccc2C)CCCN(S(C)(=O)=O)C1", "note": "(configuration not stated)", "inhibition": "2.72% (inactive)"}
{"smiles": "COc1cc(/C=C2\\CCCc3c2nc2ccccc2c3C(=O)O)cc(Cl)c1O", "inhibition": "2.46% (inactive)"}
{"smiles": "Cc1ccccc1-n1cc(CNC(=O)C2CCC(=O)N(C3CC3)C2)cn1", "note": "(configuration not stated)", "inhibition": "-2.92% (inactive)"}
{"smiles": "CN1CCN(CCCNC(=O)c2cc3c(=O)oc4ccccc4c3s2)CC1", "inhibition": "7.83% (active)"}
{"smiles": "O=C(Nc1ccc(S(=O)(=O)N2CCCCCC2)cc1)c1c(F)cccc1F", "inhibition": "-0.68% (inactive)"}
{"smiles": "Cc1ccccc1NC(=O)C1CCN(C(=O)NC2CCCCC2)CC1", "inhibition": "-1.56% (inactive)"}
{"smiles": "COCCNc1ccc(-c2n[nH]c(=O)c3ccccc23)cc1[N+](=O)[O-]", "inhibition": "10.5% (active)"}
{"smiles": "COc1ccc(S(=O)(=O)NC(C)C(=O)NCc2ccncc2)cc1Cl", "note": "(configuration not stated)", "inhibition": "-2.14% (inactive)"}
{"smiles": "O=c1c2ccccc2oc2nc3n(c(=O)c12)CCCS3", "inhibition": "8.39% (active)"}
{"smiles": "COc1ccc(CCn2c(=N)c(C(=O)NCC3CCCO3)cc3c(=O)n4cccc(C)c4nc32)cc1OC", "note": "(configuration not stated)", "inhibition": "16.1% (active)"}
{"smiles": "CCOC(=O)C1CCN(c2ncnc3c2oc2ccc(Br)cc23)CC1", "inhibition": "-2.16% (inactive)"}
{"smiles": "Cc1[nH]n(-c2ccccc2)c(=O)c1N=Nc1ccccc1C(=O)N1CCCCC1", "inhibition": "-0.74% (inactive)"}
{"smiles": "O=c1oc2ccccc2c(NC2CCCCC2)c1NS(=O)(=O)c1ccc(Cl)cc1", "inhibition": "-2.68% (inactive)"}
{"smiles": "CNC(=O)c1ccsc1NC(=O)c1ccc(S(=O)(=O)N2CCOCC2)cc1", "inhibition": "18.2% (active)"}
{"smiles": "COc1ccc(-c2nn3c(-c4ccccc4)nnc3s2)cc1OC", "inhibition": "14.4% (active)"}
{"smiles": "CCCCn1c(N)c(N(CC)C(=O)c2ccccc2C(F)(F)F)c(=O)[nH]c1=O", "inhibition": "-0.36% (inactive)"}
{"smiles": "Clc1cc(-c2ccc(/C=N/n3cnnc3)o2)ccc1Br", "inhibition": "14.1% (active)"}
{"smiles": "CCN(CC)CCN1C(=O)C2C(C(=O)Nc3ccc(Br)cc3)C3C=CC2(O3)C1C(=O)NC1CCCCC1", "note": "(configuration not stated)", "inhibition": "-0.9% (inactive)"}
{"smiles": "CN(CC(=O)NCc1ccncc1)S(=O)(=O)c1ccc(Br)cc1", "inhibition": "-1.28% (inactive)"}
{"smiles": "C=CCNC(=S)NNC(=O)c1cc(Cl)ccc1OC", "inhibition": "-5.71% (inactive)"}
{"smiles": "CCN(CC)CCCNC(=O)COc1ccc2oc3c(c2c1)CCCC3", "inhibition": "-0.12% (inactive)"}
{"smiles": "CC(NS(=O)(=O)c1ccccc1)c1n[nH]c(=S)n1-c1ccccc1", "note": "(configuration not stated)", "inhibition": "14.9% (active)"}
{"smiles": "O=C(NCCCc1ccccc1)C1CCC(=O)N(CCc2ccc(Cl)cc2)C1", "note": "(configuration not stated)", "inhibition": "-1.97% (inactive)"}
{"smiles": "Cc1cc(=O)oc2c(C(=O)c3ccccc3)c(OCC(N)=O)ccc12", "inhibition": "-0.26% (inactive)"}
{"smiles": "CCOC(=O)CSc1nc2ccc(C)cc2n2cnnc12", "inhibition": "9.79% (active)"}
{"smiles": "CS(=O)(=O)N1CCCC(C(=O)Nc2ccccc2C(F)(F)F)C1", "note": "(configuration not stated)", "inhibition": "-0.2% (inactive)"}
{"smiles": "Cc1ccc2[nH]c(=O)c(CC(=O)O)c(-c3ccccc3)c2c1", "inhibition": "-3.01% (inactive)"}
{"smiles": "Cc1cc(=O)oc2c1ccc1ccccc12", "inhibition": "10.6% (active)"}
{"smiles": "CC(=O)NC(CC(=O)Nc1cccc(S(=O)(=O)N2CCCC2)c1)c1ccccc1", "note": "(configuration not stated)", "inhibition": "-3.12% (inactive)"}
{"smiles": "CCC(=O)NCc1cc(-c2nn(C)c(=O)c3ccccc23)ccc1OC", "inhibition": "1.81% (inactive)"}
{"smiles": "C/C(=N\\Nc1ccc(S(N)(=O)=O)cc1[N+](=O)[O-])c1cccs1", "inhibition": "11.9% (active)"}
{"smiles": "CCC(CC)c1nnc(NS(=O)(=O)Cc2ccccc2)s1", "inhibition": "-1.98% (inactive)"}
{"smiles": "Nc1cc(N)nc(SCc2cccc(F)c2)n1", "inhibition": "3.79% (inactive)"}
{"smiles": "Cc1ccc(C)c(CN2CCC(CNC(=O)Nc3ccc(C)c(F)c3)CC2)c1", "inhibition": "-1.95% (inactive)"}
{"smiles": "Cc1ccccc1N1CCN(CCCOc2ccc3c(C)cc(=O)oc3c2)CC1", "inhibition": "-0.43% (inactive)"}
{"smiles": "COc1ccccc1/C=N\\Nc1cc(C)nc(-n2nc(C)cc2C)n1", "inhibition": "-5.24% (inactive)"}
{"smiles": "Cn1c(=O)cc(OCCCC(=O)N2CCN(c3ccccn3)CC2)c2ccccc21", "inhibition": "-0.05% (inactive)"}
{"smiles": "CCSc1nc2sc3c(c2c(=O)[nH]1)CC(C)(C)OC3", "inhibition": "0.86% (inactive)"}
{"smiles": "CCOC(=O)c1ccc2c(c1)nc(C)n2CC", "inhibition": "-4.24% (inactive)"}
{"smiles": "Cc1ccc(S(=O)(=O)c2nc(-c3cccs3)oc2NCc2cccnc2)cc1", "inhibition": "-1.14% (inactive)"}
{"smiles": "CCCn1c(SCC(N)=O)nnc1C(C)C", "inhibition": "-1.77% (inactive)"}
{"smiles": "CCCN(CCC)CCNC(=O)c1cc2c(C)nc3ccccc3c2o1", "inhibition": "10.2% (active)"}
{"smiles": "COc1ccc(S(=O)(=O)N(CC(=O)NCc2ccco2)c2ccc(F)cc2)cc1", "inhibition": "-4.2% (inactive)"}
{"smiles": "CCOC(=O)N1CCN(S(=O)(=O)N2CCCC(C(=O)NCCCN3CCC(C)CC3)C2)CC1", "note": "(configuration not stated)", "inhibition": "-0.26% (inactive)"}
{"smiles": "CCN(CC)CCCNC(=O)c1cc(-c2cccc(Cl)c2)on1", "inhibition": "-2.99% (inactive)"}
{"smiles": "O=C(CCCN1C(=O)c2cccc3cccc(c23)C1=O)N1CCN(Cc2ccc3c(c2)OCO3)CC1", "inhibition": "4.6% (inactive)"}
{"smiles": "O=C(NC1CC1)c1ccc2c(c1)NC(=O)c1ccccc1S2", "inhibition": "1.27% (inactive)"}
{"smiles": "CCc1nc2oc3ccccc3c(=O)c2c(=O)n1Cc1ccc(OC)cc1", "inhibition": "-2.13% (inactive)"}
{"smiles": "CCCCNC(=O)c1ccccc1NC(=O)C1=C(C)OCCS1", "inhibition": "-1.59% (inactive)"}
{"smiles": "CCN(CC)C(=O)CSC(Nc1cccc(F)c1)=C(C#N)C#N", "inhibition": "-4.85% (inactive)"}
{"smiles": "COc1ccc(N(CC(=O)Nc2cccc3ccccc23)S(C)(=O)=O)c(OC)c1", "inhibition": "-2.25% (inactive)"}
{"smiles": "O=C(CCl)NNc1nc(-c2ccccc2)c2cc(Cl)ccc2n1", "inhibition": "-3.67% (inactive)"}
{"smiles": "COc1cccc(NC(=O)C2CCCN(c3ncnc4c3nc3n4CCCCC3)C2)c1", "note": "(configuration not stated)", "inhibition": "-0.06% (inactive)"}
{"smiles": "COc1ccc(/C=C2\\CCCC3C2=NN(C(=O)c2scnc2C)C3c2ccc(OC)cc2)cc1", "note": "(configuration not stated)", "inhibition": "-4.89% (inactive)"}
{"smiles": "COc1cccc(CN(C)CC2CCCN(CCc3ccc(Cl)cc3)C2)c1OC", "note": "(configuration not stated)", "inhibition": "-0.31% (inactive)"}
{"smiles": "O=C(NCC(=O)N1CCC2(CC1)NCCc1[nH]cnc12)c1ccc(Br)cc1", "inhibition": "0.87% (inactive)"}
{"smiles": "COc1ccc(-c2ccc(CNCCCN3CCOCC3)o2)cc1Cl", "inhibition": "-0.71% (inactive)"}
{"smiles": "CC1CCCCC1NC(=O)/C(C#N)=C/C=C/c1ccccc1[N+](=O)[O-]", "note": "(configuration not stated)", "inhibition": "-2.25% (inactive)"}
{"smiles": "CCn1c(=N)c(C(=O)NCCCOC)cc2c(=O)n3cccc(C)c3nc21", "inhibition": "10.5% (active)"}
{"smiles": "CCC(=O)N1c2ccc(S(=O)(=O)NCc3ccco3)cc2CC1C", "note": "(configuration not stated)", "inhibition": "-0.12% (inactive)"}
{"smiles": "C=CCc1ccc(OCCOc2cccc(/C=N/n3cnnc3)c2)c(OC)c1", "inhibition": "0.81% (inactive)"}
{"smiles": "O=C(COc1ccc(-n2cnnn2)cc1)Nc1ccccc1Cl", "inhibition": "0.31% (inactive)"}
{"smiles": "CCOC(=O)c1sc(NC(=S)n2cc(C)cn2)c(C(=O)OCC)c1C", "inhibition": "-2.26% (inactive)"}
{"smiles": "Cc1cc2c(cc1C)N(Cc1ccccc1)C1=NCCCN12", "inhibition": "8.88% (active)"}
{"smiles": "COCC(=O)N1CCc2ccc(NC(=O)c3ccccc3Cl)cc2C1", "inhibition": "-2.32% (inactive)"}
{"smiles": "Cc1ccccc1N1CCN(CCCN2C(=O)C3CCCCN3C2=O)CC1", "note": "(configuration not stated)", "inhibition": "0.15% (inactive)"}
